Measured values reported in PubChem BioAssay (Tox21).
Results filed as inconclusive are left out. Unmarked numbers belong to inactive results. Calls follow the shape of the full dose curve.

Target: Beta-2 adrenergic receptor (Homo sapiens) (UniProt P07550)
Assay: Adrenergic beta2 receptor (ADRB2) small molecule agonists, cell-based qHTS assay (AID 1963593)
Settings: CHO-ADRB2 cells, cAMP HTRF, 30 min; series mostly up to 92.4 µM; activation: at the top concentration
Description: National Center for Advancing Translational Sciences [NCATS]
Division of Preclinical Innovation [DPI]
U.S. Environmental Protection Agency [EPA]
National Institutes of Environmental Health Sciences [NIEHS]
National Toxicology Program [NTP]
U.S. Food and Drug Administration [FDA]
Beta adrenergic receptors (Beta-ARs) belong to the G-protein coupled receptor (GPCR) superfamily, includes three subtypes - beta1, beta2, and beta3. Beta1-AR is the predominant receptor subtype expressed in the heart, and beta2-AR is expressed in the kidney, lung, blood vessel and in the heart, and beta3 is found in the adipocytes. Beta1 and 2 ARs couple to Gs protein and elevate cyclic adenosine mono phosphate (cAMP), which activates protein kinase A and leads to the downstream signaling responsible for the physiological actions. Beta-AR agonists or antagonists are the most prescribed therapeutic agents for heart failure and asthma, and these were one of the first target receptors for the rational drug design. Tox21 10K compound library was screened using the cAMP-Gs dynamic assay (Cisbio Bioassays, Shelton, CT) to identify agonists/antagonists of the Gs-coupled human adrenergic, beta2 receptor (ADRB2) in the CHO-ADRB2 cell line (Codex BioSolutions, Inc. Gaithersburg, MD), which stably over-expresses ADRB2. The principle of cAMP-Gs dynamic assay is based on HTRF technology, which facilitates the fluorescence resonance energy transfer (FRET) between donor Europium cryptate and acceptor d2-labeled cAMP. The cAMP generated within cells competes with the red acceptor, d2-labled cAMP, for binding to the monoclonal anti-cAMP-cryptate (Europium donor). An increase in intracellular cAMP leads to the disruption of FRET signal, and the signal is inversely proportional to the cAMP concentration. Isoproterenol HCl (Sigma-Aldrich, St. Louis, MO) was used as a positive control in the screening.
Tox21 Assay Protocol Summary:
CHO-ADRB2 cells were dispensed at 1,000/well in 4uL assay medium into white/solid 1536-well plates (Greiner Bio-One North America Inc., Monroe, NC) using a Multidrop Combi dispenser (ThermoFisher Scientific, Waltham, MA). The assay plates were incubated at 37C and 5% CO2 for an overnight (18-20hr). Then positive control and test compounds dissolved in DMSO were transferred to the assay plates at 23nL using a Pintool station (Wako, San Diego, CA). Following the compound and positive control transfer, 1uL stimulation mix containing 100uM IBMX and 25uM Ro-20-1724 was added to each well of the assay plates using BioRAPTR Flying Reagent Dispenser (FRD, Beckman Coulter, Brea, CA). The assay plates were incubated at room temperature for 0.5hr. Then 2.5ul each d2-labled cAMP and anti-cAMP-cryptate solutions were added separately to each well of the assay plates using an FRD and the assay plates were incubated at room temperature for 1hr.
% is scaled to controls: 0 for no effect and ±100 for the full control effect.

Sequence of Beta-2 adrenergic receptor (Homo sapiens) (P07550 whole entry, looked up): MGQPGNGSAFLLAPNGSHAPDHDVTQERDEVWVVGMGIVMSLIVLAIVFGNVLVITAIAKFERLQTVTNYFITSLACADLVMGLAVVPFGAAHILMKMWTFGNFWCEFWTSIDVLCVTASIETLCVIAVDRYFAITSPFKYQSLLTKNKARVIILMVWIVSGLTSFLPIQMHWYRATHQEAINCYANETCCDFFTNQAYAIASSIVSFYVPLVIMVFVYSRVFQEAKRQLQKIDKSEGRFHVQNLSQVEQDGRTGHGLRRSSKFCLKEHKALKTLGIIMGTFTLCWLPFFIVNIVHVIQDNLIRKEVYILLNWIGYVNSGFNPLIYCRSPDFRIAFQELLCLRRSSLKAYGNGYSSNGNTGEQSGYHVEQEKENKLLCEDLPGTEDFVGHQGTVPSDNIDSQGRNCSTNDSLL

In order of rising “activation” value:
1. Nc1ccc2cc(S(=O)(=O)O)cc(O)c2c1N=Nc1ccccc1C(F)(F)F  -27.7%
2. CCCCNC(=S)NCCCC  -23.6%
3. Sc1nc2ccccc2s1  -19.8%
4. CCCCCCCCCOC(=O)CCCCC(=O)OCCCCCCC  -14.9%
5. S=C([S-])NCCNC(=S)[S-].[Mn+2]  -9.64%
6. CCC(C)O (stereo not given)  -6.27%
7. CCCC1CCOC(C)S1 (stereo not given)  -1.28%
8. COc1cc([C@@H]2c3cc4c(cc3[C@@H](O[C@@H]3O[C@@H]5CO[C@@H](C)O[C@H]5[C@H](O)[C@H]3O)[C@H]3COC(=O)[C@H]23)OCO4)cc(OC)c1O  -1.11%
9. CCCCCCCC1CCC(=O)O1 (stereo not given)  0.0932%
10. CCNc1nc(NC(C)CC)nc(OC)n1 (stereo not given)  1.38%
11. CC1CCC(CO)CC1 (stereo not given)  2.04%
12. CC1=CC=C(C(C)C)CC1  2.17%
13. C=C(C)C(=O)OCCOCCOCCOCCOC(=O)C(=C)C  5.55%
14. CC(CC(=O)Cl)CC(C)(C)C (stereo not given)  5.56%
15. Clc1cccc(-c2cc(Cl)cc(Cl)c2)c1  7.61%
16. O=[N+]([O-])c1cccc(Cl)c1Cl  9.2%
17. CNC(C)=O  10.9%
18. CC(C)(C)c1ccc(OCC2CO2)cc1 (stereo not given)  11.9%
19. CC1=CCC(C(C)C)C=C1 (stereo not given)  15.1%
20. Oc1ccc(Cc2ccccc2)cc1  15.5%
21. CC(C)C(OC(=O)c1ccccc1)C(C)(C)COC(=O)c1ccccc1 (stereo not given)  22%
22. NO  31.8%

In order of falling “activation” value:
1. CCS(=O)(=O)c1ccc(OC)c(C(=O)OC)c1  37.5% [at 42.5 µM]
2. C[C@]12CC[C@@H]3c4ccc(O)cc4CC[C@H]3[C@@H]1CC[C@@H]2OC(=O)CCC1CCCC1  20% [at 42.5 µM]
3. COC(=O)[C@@H]1CC2=CC(=O)CC[C@]2(C)[C@@]23O[C@@H]2C[C@@]2(C)[C@@H](CC[C@@]24CCC(=O)O4)[C@H]13  18.1% [at 42.5 µM]
4. CC(C)n1c(/C=C/[C@@H](O)C[C@@H](O)CC(=O)O)c(-c2ccc(F)cc2)c2ccccc21  15.6% [at 42.5 µM]
5. CCCCCC1Nc2cc(C(F)(F)F)c(S(N)(=O)=O)cc2S(=O)(=O)N1 (stereo not given)  7.87% [at 42.5 µM]
6. C[C@@H]1C[C@H]2[C@@H]3C[C@H](F)C4=CC(=O)C=C[C@]4(C)[C@@]3(F)[C@@H](O)C[C@]2(C)[C@@]1(O)C(=O)CO  7.69% [at 42.5 µM]
7. Nc1ccn(C2CO[C@H](CO)O2)c(=O)n1 (stereo not given in full)  6.16% [at 42.5 µM]
8. CC1(COc2ccc(CC3SC(=O)NC3=O)cc2)CCCCC1 (stereo not given)  3.27% [at 42.5 µM]
9. Cc1ccc(Cl)c(Nc2ccccc2C(=O)O)c1Cl  2.82% [at 42.5 µM]
10. NNC(=O)CP(=O)(c1ccccc1)c1ccccc1  2.51% [at 42.5 µM]
11. COc1ccc(-c2cc(=S)ss2)cc1  -0.851% [at 42.5 µM]
12. C[C@H]1COc2c(C3(N)CC3)c(F)cc3c(=O)c(C(=O)O)cn1c23  -2.86% [at 42.5 µM]
13. Cc1cc(O)c(C(C)C)cc1Cl  -10.4% [at 42.5 µM]
14. C/C=C/C=N/NC(=O)c1ccncc1  -37.6% [at 42.5 µM]

In order of rising activation:
1. CC1CN(c2cc3c(cc2F)c(=O)c(C(=O)O)cn3-c2ccc(F)cc2F)CCN1 (stereo not given)  1.31% [at 8.39 µM]
2. C[C@](N)(Cc1ccc(O)cc1)C(=O)O  23.8% [at 8.39 µM]

In order of falling activation:
1. [O-][n+]1ccccc1SSc1cccc[n+]1[O-]  17.9% [at 19 µM]
2. c1ccc2sc(SSc3nc4ccccc4s3)nc2c1  0.998% [at 19 µM]
